FMDV antiviral = antivirals against foot and mouth disease virus. FMDV antiviral cell-based qHTS. 410,000 tested, 1.2% active. Potency, µM (highest dose often 57.9 µM), without a hit: at the top dose activity change, negative = inhibition, hits mostly inhibitors; calls by dose curve; tested in HEK293T cells; further: read-out not given here; potency means the concentration at half of the fitted maximal effect; nearly all actives have a fitted effect of over 45% in size
Vaccinia Venus = inhibitors of vaccinia virus (Venus reporter) | 330,000 tested, 0.46% active | Potency, µM (top dose mostly 36.5 µM), for the others: top-dose activity change, negative = inhibition, usual class: inhibitors | AID 720580 | Vaccinia virus Venus reporter expression, fluorescence; calls by dose curve; tested in A549 cells; further: potency means the concentration at half of the fitted maximal effect; nearly all actives have a fitted effect of over 30% in size
HCMV antiviral = blocks human cytomegalovirus replication; HFF cells, HCMV-luciferase reporter, 72 h; stronger effect = lower value; activity change, negative = inhibition, % at 57.5 µM; 410,000 tested, 4.5% active; in the data active means activity change below about -60%; inconclusive means no clear call, values can overlap the other calls; inactive means above about -39%
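After 16 h attachment at 37C, HFF cells received test compound and HCMV-luciferase (1 PFU/cell); reporter luminescence read 72 h later, data normalized against buffer-only and known inhibitor Salinomycin.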
VACV mCherry inh = vaccinia inhibition (mCherry reporter); Vaccinia virus mCherry reporter infection, fluorescence; Potency, µM (top dose mostly 36.5 µM), for the others: at the highest dose activity change, negative = inhibition, actives largely listed as inhibitors; 310,000 tested, 0.63% active; AID 720579; calls by dose curve; tested in A549 cells; further: potency means the concentration at half of the fitted maximal effect; nearly all actives have a fitted effect of over 35% in size
Lassa entry inh = blocks Lassa virus binding to or entry into cells; Lassa virus pseudotype entry inhibition, cell reporter; 300,000 tested, 1.2% active; AID 540256; Potency, µM (titrated, usually from 37.9 µM), inactives show top-dose activity change, negative = inhibition, actives largely listed as inhibitors; calls by dose curve; tested in HEK293 cells; further: potency means the concentration at half of the fitted maximal effect; nearly all actives have a fitted effect of over 50% in size
MARV entry inh = inhibitors of Marburg virus binding or cell entry; Marburg virus pseudotyped entry inhibition, cell reporter; 300,000 tested, 1.8% active; Potency, µM (highest dose often 37.8 µM), inactives show top-dose activity change, negative = inhibition, hits mostly inhibitors; calls by dose curve; tested in HEK293 cells; further: potency means the concentration at half of the fitted maximal effect
* hit, by the source's call; i = inactive; ? = inconclusive; nt = no result given; ! = not active in a repeat; [ ] = another dose, or the depositor's remark. Hits are enriched below; roughly 6.5% of the tested compounds scored in any of these assays. On the % scale 0 is the no-effect control and ±100 the full control effect.

SMILES	FMDV antiviral	Vaccinia Venus	HCMV antiviral	VACV mCherry inh	Lassa entry inh	MARV entry inh
O=C(/C=C/Nc1ccccc1)c1ccc(Cl)cc1Cl	-25%	nt	119	nt	nt	nt
CCC(CC)C(=O)Nc1ccc(OCc2cc(=O)n3ccc(C)cc3n2)cc1	-10%	3%	8	-12%	-18%[46.1 µM]	nt
COc1ccc(Cl)cc1Cn1c(C)c(C(=O)NCc2ccc3c(c2)OCCO3)sc1=O	-25%	8%	-72*	7%	nt	nt
Nc1nc(NCc2ccco2)nc(N2CCOCC2)c1[N+](=O)[O-]	-12%	-8%	2	-21%	-2%	-14%
Cc1ccccc1CN1CCc2nnc(C(C)NC(=O)c3cc(F)ccc3F)n2CC1 (stereo not given)	-8%	0%	nt	i	nt	nt
CC(=O)Nc1ccc(/C=C/c2ccnc3ccccc23)cc1	nt	-19%	nt	-27%	nt	nt
CCc1ccccc1N(C)C	nt	-4%	nt	-8%	nt	nt
COc1ccc(C(CNC(=O)c2cccc(S(=O)(=O)Nc3ccccc3OC)c2)N2CCCCC2)cc1 (stereo not given)	-19%	-18%	-99*	-8%	?	?
O=C(N/N=C/c1ccc(Cl)cc1)c1n[nH]c2c1CCCC2	66%	?	-91*	-12%[7.34 µM]	?	?
Cc1ccccc1NC(=O)c1nc(SCc2ccccc2F)ncc1Cl	nt	-18%	nt	24%	nt	nt
CCC(=O)N1CCc2cc(S(=O)(=O)NC(C(=O)NCCc3cccc(C)c3)C(C)C)ccc21 (stereo not given)	-12%	-2%	18	-17%	6%[46.1 µM]	9%[46.1 µM]
COc1ccc(CCNC(=O)c2cnc3sc(N4CCCC4)nn3c2=O)cc1OC	?	-16%	-1	-15%	-21%[46.1 µM]	nt
COc1cc(=O)n2c(c1C(=O)N(C)Cc1nccs1)CCN(Cc1cc(C)cc(C)c1)CC2	-16%	-8%	nt	-19%	nt	nt
Cc1ccc2nccc(/C=C/c3ccc(N(C)C)cc3)c2c1	nt	14%	nt	-24%	nt	nt
FC(F)Sc1ccc(NC(=S)NCc2ccccc2)cc1	50%	?	-88*	-1%	?	?
CN(C)S(=O)(=O)c1cccc(NC(=O)c2cccc(NS(=O)(=O)c3ccccc3)c2)c1	?	-17%	-89*	-22%	?	?
CCn1c(/C(C#N)=N/O)nc2ccccc21	0%	-17%	-6	-6%	1%	-5%
C#CCN1C(=O)[C@]2(OC[C@@H]3Cc4ccccc4[C@@H]3C=C2C)c2ccccc21	nt	nt	nt	nt	-19%[14.3 µM]	3%[14.2 µM]
CCOC(=O)c1cc(C)n(CC2CCC(C(=O)Nc3ccc(OCC)cc3)CC2)c1C (stereo not given)	-28%	-23%	-61*	-22%	8%[46.1 µM]	nt
Cc1cc(Nc2ccc(Cl)cc2)nc(NCc2ccccc2)n1	32µM*	?	-31	11µM*	?	?
CCN(CC)S(=O)(=O)c1cccc(-c2nnc(SCCOc3ccccc3)o2)c1	?	-21%	-68*	-16%	10µM*	?
COc1ccc(CCNC(=O)c2nnn(-c3ccccc3OC)c2N)cc1OC	-19%	-15%	29	-16%	15%	-16%
CC1=Nc2cc(C(=O)NCCCOC(C)C)ccc2Sc2ccc(C)cc21	15%	?	-76*	?	?	?
COc1ccc(-c2nc(-c3ccc(NC(=O)c4ccncc4)cc3)no2)cc1OC	8.9µM*	-13%	nt	4%	-19%	?
C/C(=N/NC(=O)CNC(=O)C1COc2ccccc2O1)c1ccc2c(c1)OCCO2 (stereo not given)	0%	-2%	-73*	0%	-2%	1%[46.1 µM]
SMILES	FMDV antiviral	Vaccinia Venus	HCMV antiviral	VACV mCherry inh	Lassa entry inh	MARV entry inh
O=C(CNc1cccc(F)c1)Nc1cccc(S(=O)(=O)N2CCCCC2)c1	17%	-7%	4	0%	-9%	1%[46.1 µM]
COc1ccc(OC)c([C@@H]2C(C#N)=C(N)Oc3cc(C)[nH]c(=O)c32)c1	nt	nt	nt	nt	nt	8%
O=C(C1CCN(c2ncnc3c2nc2n3CCCCC2)CC1)N1CCN(c2ccc(F)cc2)CC1	32µM*	-29%	-33	-10%	-11%[46.1 µM]	nt
CC(=O)/C=C/c1ccccc1Oc1c(F)c(F)nc(F)c1F	32µM*	nt	-67*	nt	nt	nt
CC(C)(C)c1ccc(-n2ncc3c2CCCC3NC(=O)CCC2=NNC(=O)CC2)cc1 (stereo not given)	?	-28%	-76*	i	nt	nt
CCCC(=O)OCCNc1cc(SCc2ccco2)c2nonc2c1[N+](=O)[O-]	0%	?	16	10µM*	?	?
COc1ccc(S(=O)(=O)/N=C2/NC(=O)/C(=C/c3ccco3)S2)cc1	46%	-11%	14	i	12%	9%
CC(C)(O)C#Cc1ccc(CN2CCc3nnc(CCNC(=O)c4ccco4)n3CC2)cc1	10%	-1%	nt	-10%	nt	nt
O=S(Cc1ccc(Br)cc1)Cc1nnc(SCc2ccc(Cl)cc2)n1-c1ccccc1 (stereo not given)	0%	?	-66*	i	13µM*	?
COCCn1c(=O)c(-c2cn(C)c3ccccc23)nc2cnc(N3CCNCC3)nc21	-13%	nt	nt	nt	nt	nt
COc1ccc(NC(=S)NCCc2c(C)[nH]c3ccc(OC)cc23)cc1	11%	-13%	-69*	-22%	?	0%[46.1 µM]
COc1ccc(CCNc2oc(Cc3cccc4ccccc34)nc2C#N)cc1OC	28µM*	?	-17	nt	?	?
Cc1ccc(NC(=O)C2CCCN(S(=O)(=O)c3ccc4c(c3)CCCC(=O)N4)C2)cc1N(C)C (stereo not given)	?	-7%	-33	-17%	-22%[46.1 µM]	nt
CCN(CC)S(=O)(=O)c1cc(NC(=S)NC(=O)C2CCCC2)ccc1C	-28%	nt	-72*	nt	nt	nt
NS(=O)(=O)c1ccc(N/N=C/c2ccc(O)cc2O)c([N+](=O)[O-])c1	1%	-25%	-78*	?	nt	nt
COc1cccc(NC(=O)c2ccccc2NS(C)(=O)=O)c1	-10%	nt	78	nt	?	?
CCOC(=O)c1cc(-c2ccc(C)cc2)n(CC(=O)Nc2ccccc2F)c1C	13%	?	-82*	?	nt	-12%[46.1 µM]
C[C@H](N)c1cccc(Cl)c1Cl	nt	nt	nt	nt	nt	9%
CC(C)(C)NC(=O)C(c1ccc(F)cc1)N(Cc1cccs1)C(=O)c1ccc(CN2CCOCC2)o1 (stereo not given)	9%	-18%	-40	-22%	8%	2.8µM*
CCC(c1nnc(SCC(=O)Nc2ccc(Cl)cc2C(F)(F)F)n1C1CCCCC1)N(C)C (stereo not given)	-10%	-21%	-36	-6%	13µM*	?
CC1CCc2nc(NC(=O)c3cc(C(C)(C)C)nn3C)sc2C1 (stereo not given)	-11%	nt	23	nt	nt	nt
C=CCN1C(=O)C2CCCCC2n2nnc(C(=O)OCC)c21 (stereo not given)	nt	nt	nt	nt	nt	11%

Source: PubChem BioAssay (National Center for Advancing Translational Sciences (NCATS))
